# Assay results from PubChem BioAssay (NCI).
# Compounds without any hit were thinned out: in the full panel of roughly 79,000, 15% have a hit. Unmarked numbers belong to inactive results. The source made the active and inactive calls. No stated cut-off is given here; in the data, active means growth inhibition above about 70%; inactive means the rest.
# Columns and labels:
# [1] = NCI Yeast Anticancer Drug Screen. Data for the rad50 strain (AID 155);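 further: 0% = growth of vehicle-only cultures of the same strain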; details: S. cerevisiae rad50 strain growth inhibition; at 50.0 µM; hits give high values
# In short: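 Relative growth inhibition (compound vs vehicle) was measured in yeast with a defined repair-gene alteration.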
# [2] = NCI Yeast Anticancer Drug Screen. Data for the mec2-1 strain (AID 157); details: S. cerevisiae mec2-1 strain, at 50.0 µM, hits give high values
# In short: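 Strain: mec2-1 (DNA repair/cell cycle alteration). Compound exposure, then growth measured; inhibition expressed relative to vehicle.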
# [3] = NCI Yeast Anticancer Drug Screen. Data for the sgs1 mgt1 strain (AID 161);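 further: 0% = growth of cultures given vehicle only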; details: S. cerevisiae sgs1 mgt1 strain, at 50.0 µM, hits give high values
# In short: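 Inhibition of yeast growth, normalised to vehicle-treated controls, is reported for a strain bearing genetic alterations in DNA damage repair.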
# [4] = NCI Yeast Anticancer Drug Screen. Data for the cln2 rad14 strain (AID 165);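 further: 0% = growth equal to vehicle treated cultures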; details: S. cerevisiae cln2 rad14 strain, at 50.0 µM, hits give high values
# In short: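 Compounds are applied to the cln2 rad14 yeast strain, and growth is then compared with that of vehicle-treated cultures to give inhibition.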
# [5] = NCI Yeast Anticancer Drug Screen. Data for the bub3 strain (AID 167); details: S. cerevisiae bub3 mutant strain, at 50.0 µM, hits give high values
# In short: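 Screening used yeast with an engineered genetic alteration affecting cell cycle control. Compound-exposed cultures were compared with vehicle cultures, and reduced growth was taken as inhibition.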
# [6] = NCI Yeast Anticancer Drug Screen. Data for the mlh1 rad18 strain (AID 175); details: S. cerevisiae mlh1 rad18 strain growth inhibition; at 50.0 µM; hits give high values
# In short: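 Read-out is yeast growth inhibition, calculated against vehicle-only controls. The compound was applied to a strain engineered with DNA damage repair alterations.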
SMILES,growth inhibition [1],growth inhibition [2],growth inhibition [3],growth inhibition [4],growth inhibition [5],growth inhibition [6]
C=CCC12CC(COc3ccccc3C(N)=O)OC1=Nc1ccccc1NC2=O (centres undefined),0.55%,0.25%,-27.6%,-1.8%,0.8%,-5.05%
c1ccc2c(SCN3CCOCC3)cccc2c1 (tested in a mixture with another compound),35%,21.6%,39%,40.9%,21.8%,29.8%
Cc1ccc(/C=C/C(=N/NC(=O)c2ccccc2)C(C)CN(C)C)cc1 (centres undefined),6.6%,5.65%,6.45%,-11.2%,0.25%,12.9%
Cc1cc(=O)oc2cc(OC(=O)Nc3ccc(F)c([N+](=O)[O-])c3)ccc12,7.85%,45.2%,27.1%,-11.8%,53.9%,12.5%
NC(=O)NN1CC(=O)N(c2ccccc2)CC1=O,7.75%,8.2%,6.8%,-18.1%,14.2%,28.6%
Cc1ccc(NC(=O)C(=O)C(C2C(C)CC(=O)C2CC(=O)O)[N+](=O)[O-])cc1 (centres undefined),23.6%,11.7%,12.2%,17.7%,13.7%,30.6%
CCCCCC(=O)OCCCCCO,13.7%,16.8%,21.5%,13.2%,2.6%,-4.7%
CC1N=C(SCC(=O)c2ccc(Cl)cc2)N2C(C)N=C(SCC(=O)c3ccc(Cl)cc3)N12 (centres undefined),-0.65%,-17.1%,-20.6%,0.5%,-6.85%,10.2%
Cc1ccc(C(=O)OC2C(OC(=O)Nc3ccccc3)OC(COC(=O)c3ccccc3)C2OC(=O)c2ccccc2)cc1 (centres undefined),1.95%,10.1%,9.45%,13.8%,-12.4%,30%
O=C(CN1CCC(O)(c2ccccc2)CC1)N1CCN(/C=C/c2ccccc2)CC1,-4%,-0.45%,-3.75%,-10.6%,-0.1%,10.8%
CC/C(=C\c1ccccc1OC)c1ccncc1,14.2%,-0.1%,30.4%,12.2%,36.6%,1.55%
Cc1ncc(C(N)=O)c(N)n1,21%,-2.05%,-11.6%,-42%,-13.6%,8.3%
CCCCCCCSc1nc2ccc(N=Cc3ccccc3O)cc2s1,-9.8%,-5.9%,-16.9%,-3.25%,-0.9%,-24.4%
S=c1c2ccccc2sn1-c1ccccc1,26.2%,21.6%,14.9%,-0.85%,-12.9%,51.5%
Cc1cccc(NC(=O)CSc2nnc(-c3ccc(N=Cc4ccc(Cl)cc4)cc3)o2)c1,6.3%,-24.1%,9.25%,-42.5%,6.8%,14.7%
NS(=O)(=O)c1cc2c(cc1Cl)NC(Cc1ccccc1)NS2(=O)=O (centres undefined),-20.7%,-4.55%,-9.45%,-7.2%,0.2%,18.4%
O=C(ONC1CCC(CC2CCCCC2)CC1)c1ccccc1 (centres undefined),98.5% (active),98.8% (active),99% (active),96.8% (active),98.2% (active),98.5% (active)
BrCCC[n+]1ccc2ccccc2c1-c1nccc2ccccc12,50.7%,16.1%,54.2%,33.2%,5.05%,49.5%
CNC(=S)SC(=S)NC,14.6%,8.3%,-4.55%,-20.4%,-1.75%,4.75%
